Results reported in PubChem BioAssay AID862 (The Scripps Research Institute Molecular Screening Center, 2007).
About 1,700 (0.89%) of roughly 190,000 compounds were called active. Shown is part of a subset that was picked to be rich in actives. Unmarked numbers belong to inactive results.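 How the source made its calls: active means inhibition above the mean inhibition across all screened compounds plus 3 SD (cut at about 44% in these data); inactive means the rest.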

Assay: IL-6 driven STAT3 reporter inhibitors, primary screen, U3A cells, luciferase, luminescence, MLSCN library (AID 862);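 further: 0% = DMSO only wells and 100% = 100 µM nifuroxazide control wells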
Conditions: IL-6 STAT3-luciferase reporter, at 5.5 µM, stronger effect = higher value, host cell line lacks STAT1
With `CCCCCCn1c(CN2CCCCC2)nc2c1c(=O)n(C)c(=O)n2C` the inhibition was -8.1%.
With `CCN1/C(=C\c2ccc3ccccc3[n+]2CC)Sc2cc(C)ccc21` the inhibition was 84.8% (active).
`CCC(=O)Oc1cccc(C(=O)Nc2ccc(-c3nnc(-c4ccco4)o3)cc2)c1` gave an inhibition of 11.2%.
Work on `Cn1c(CNC(=O)C(C)(C)C)nc2ccccc21` yielded an inhibition of 15.4%.
Compound `Cc1[nH]c2ccccc2c1C(=O)COC(=O)c1c(-c2ccccc2)noc1C` has an inhibition of -1.9%.
In the case of `COc1ccc(-c2noc(-c3cccc(OC)c3OC)n2)cc1OC`, the inhibition is reported as 9.5%.
For `COc1ccc(-c2noc(-c3ccc(C)cc3)n2)cc1`, the inhibition was 11.2%.
In the case of `Cc1cc(N2CCN(Cc3ccc4c(c3)OCO4)CC2)n2ncnc2n1`, the inhibition is reported as -1.7%.
With `O=C(c1cn(-c2ccccc2)nc1-c1cc2ccccc2oc1=O)N1CCOCC1` the inhibition was 11.6%.
Work on `Cc1cccc(OCCNC(=S)NC(=O)c2cccnc2)c1` yielded an inhibition of -5%.
`Cc1cc(-c2nnc(CCC(=O)NC(c3ccccc3)c3ccccc3)o2)no1` showed an inhibition of 9.8%.
Work on `O=c1[nH]c(CN2CCOCC2)nc2cc(Cl)ccc12` yielded an inhibition of 4.9%.
Compound `COC(=O)Cc1ccc(OCC(=O)Nc2ccc(OC(F)(F)F)cc2)cc1` has an inhibition of -10.9%.
Compound `CC(Sc1nncn1C)C(=O)Nc1cc(C(F)(F)F)ccc1N1CCOCC1` (stereo not drawn) has an inhibition of 0.4%.
For `FC(F)(F)c1cccc(Nc2ncnc3ccccc23)c1`, the inhibition was 16.5%.
Compound `CC(=O)c1c(C)[nH]c(C(=O)Nc2cc(S(=O)(=O)N(C)C)ccc2C)c1C` has an inhibition of 13.2%.
Compound `Clc1cccc(-c2nc(NCC3CCCO3)c3ccccc3n2)c1` (stereo not drawn) has an inhibition of 15.5%.
For `O=C(O)c1ccc(N/N=C/c2cn(-c3ccccc3)nc2-c2cccs2)cc1`, the inhibition was 1%.
In the case of `O=C(COC(=O)c1n[nH]c2ccccc12)NCc1ccccc1`, the inhibition is reported as 5.8%.
`S=c1[nH]nc(/C=C/c2ccccc2)o1` gave an inhibition of -4.3%.
Work on `O=c1c2ccccc2nc2n1C(CSc1ccc(F)cc1)CN2` (stereo not drawn) yielded an inhibition of -2.2%.
`Cc1ccccc1CSCCNC(=O)c1ccc(Cl)c(S(=O)(=O)N2CCOCC2)c1` gave an inhibition of 4.2%.
For `O=C(Nc1ccc(N2CCN(C(=O)c3cccs3)CC2)cc1)c1cccnc1Cl`, the inhibition was 1.7%.
In the case of `Cc1nc(-c2ccc(NC(=O)c3cccs3)cc2)cs1`, the inhibition is reported as 78.1% (active).
Compound `COC(=O)c1sc(NC(=O)c2csc3c2CCCC3)nc1C` has an inhibition of -15.5%.
`Cc1csc(=Nc2ccccc2)n1CCO` showed an inhibition of 5.8%.
In the case of `Cc1csc(SCC(=O)Nc2sccc2C#N)n1`, the inhibition is reported as 44.3% (active).
`Cc1ccc(NC(=O)Cn2nc(C)c3ccccc3c2=O)c(C)c1` gave an inhibition of 9.7%.
Compound `O=c1cc(O)c(-c2cccc(C(F)(F)F)c2)c(Cl)[nH]1` has an inhibition of 5.9%.
Work on `Cc1cccc(N(CC(=O)Nc2ccc(-c3nc4ccc(C)cc4s3)cc2)S(C)(=O)=O)c1` yielded an inhibition of 28%.
`C1CC1Cc1noc(CN2CCN(CC3CC3)CC2)n1` gave an inhibition of 2.5%.
Compound `COC(=O)c1sc2[nH]c(=S)n(N)c(=O)c2c1C` has an inhibition of 8.3%.
`CN(C)CCNC(CC(=O)Nc1ccc(Cl)c(Cl)c1)C(=O)O` (stereo not drawn) gave an inhibition of 5.8%.
In the case of `Cn1nnnc1SCC(=O)Nc1nc2ccccc2s1`, the inhibition is reported as -2.9%.
`CCS(=O)(=O)Nc1ccc(C2=NN(C(C)=O)C(c3cccs3)C2)cc1` (stereo not drawn) gave an inhibition of 6.9%.
In the case of `CCc1cc2c(N3CCN(c4nnc(CC)s4)CC3)ncnc2s1`, the inhibition is reported as 57.3% (active).
`CN1C(=O)/C(=C/c2ccco2)SC1=Nc1cccc(C(=O)O)c1` gave an inhibition of 3.5%.
Work on `COc1cccc(/C=C/C(=O)Nc2ccc3c(c2)OCCO3)c1` yielded an inhibition of 30.9%.
`CCOC(=O)/C(=N\Nc1ccccc1Cl)N(C)C1CCS(=O)(=O)C1` (stereo not drawn) showed an inhibition of 5.4%.
With `COc1ccccc1C(=O)Nc1ccc(OCc2nnc3c4ccccc4c(C)nn23)cc1` the inhibition was 21.6%.
In the case of `Cc1ccc(N/C=C/C(=O)c2ccccc2)cc1C`, the inhibition is reported as 52.2% (active).
Work on `O=C1CCCC(O)=C1N=Nc1ccc2ncsc2c1` yielded an inhibition of -0.2%.
Compound `O=C(NCc1cccnc1)c1nc(-c2cccs2)no1` has an inhibition of 1.9%.
With `O=C(Nc1ccc(Cl)cn1)c1ccc2c(c1)OCCO2` the inhibition was 70.2% (active).
With `Cn1c(CN2CCOCC2)nc2cc(NC(=O)c3ccc(Cl)cc3)ccc21` the inhibition was 66.2% (active).
Compound `CSC(=S)N/N=C/c1c[nH]c2ccccc12` has an inhibition of -10.1%.
`C/C(CC(=O)Nc1cccc(C(F)(F)F)c1)=N\NC(=O)C(=O)NCC(C)C` gave an inhibition of 0.3%.
`C=CCn1nc(-c2ccccc2)c2c(C)onc2c1=O` showed an inhibition of 1.6%.
With `COc1ccc(-c2csc(Nc3ccccn3)n2)cc1` the inhibition was 51.5% (active).
Compound `O=C(NCCCn1ccnc1)C(=O)c1cn(CC(=O)N2CCCCCC2)c2ccccc12` has an inhibition of 6.5%.
Work on `Cc1cc[n+](-c2[nH]c(=O)sc2/C=N/NC(=O)c2ccccc2[O-])cc1C` yielded an inhibition of 6.7%.
For `Cc1ccc(NC(=O)NNC(=O)c2sccc2-n2cccc2)cc1`, the inhibition was -2.5%.
With `Cc1ccc(-n2ncc3c(N4CCN(c5ccc(F)cc5)CC4)ncnc32)c(C)c1` the inhibition was 69.6% (active).
In the case of `Cc1cc(NC(=O)c2cc(-c3cccs3)on2)nn1Cc1ccc(Cl)cc1`, the inhibition is reported as 47.2% (active).
In the case of `O=c1c2ccccc2nc2n1C(CSCc1cccc(C(F)(F)F)c1)CS2` (stereo not drawn), the inhibition is reported as 49.3% (active).
Compound `O=C(NCc1ccccc1Cl)C1CCN(S(=O)(=O)N2CCOCC2)CC1` has an inhibition of 2.3%.
Compound `O=C(COC(=O)c1ccc(O)cc1)Nc1nccs1` has an inhibition of -5.6%.
For `Cc1ccc(-c2cn3cc([N+](=O)[O-])ccc3n2)cc1`, the inhibition was 86.6% (active).
Work on `Cn1c(N)c(C(=O)COC(=O)/C=C/c2ccc(OC(F)F)cc2)c(=O)n(C)c1=O` yielded an inhibition of 26.3%.
Work on `Cc1ccc(CN(Cc2cccnc2)C(=S)Nc2cccc(Cl)c2C)cc1` yielded an inhibition of 9.3%.
Compound `CCNC(=S)NNC(=O)c1ccc2ncccc2c1` has an inhibition of 7.8%.
Work on `CCOc1ccc(Nc2nc(Cl)nc(N3CCN(c4ccc(OC)cc4)CC3)n2)cc1` yielded an inhibition of -0.7%.
In the case of `COC(=O)c1c(NC(=O)CCCC(=O)O)sc2c1CCCCC2`, the inhibition is reported as 22.2%.
`COc1ccccc1C1SCCN1C(=O)c1ccc([N+](=O)[O-])cc1` (stereo not drawn) gave an inhibition of -1.1%.
With `COc1ccc(C(=O)/C=C/Nc2ccccn2)cc1` the inhibition was 97.2% (active).
With `COc1ccc(NS(=O)(=O)c2ccc(NC(C)=O)cc2)cc1OC` the inhibition was 47.9% (active).
Compound `Cc1ccc(S(=O)(=O)N2CCN(CC(=O)N/N=C/c3cc([N+](=O)[O-])ccc3Cl)CC2)cc1` has an inhibition of -9.8%.
`COc1ccc(-c2csc(NC(=O)CCCc3cccs3)n2)cc1` showed an inhibition of 23.2%.
